Data reported in the supplement of paper PMC3334620.
The full ranking holds about 33,000 sequences; the median of “E-score (-0.5 to 0.5)” is about -0.041, and the highest 2% start at about 0.37. This is one part of a sample in which the highest values are shown more often than they occur.

target: T1, Ecm22 (UniProt Q05958); test: PBM E-score (8-mer binding enrichment) (E-score (-0.5 to 0.5)); higher = stronger / more preferred TF binding; conditions: protein concentration: 200 nM; construct: GST-full length
T1 sequence: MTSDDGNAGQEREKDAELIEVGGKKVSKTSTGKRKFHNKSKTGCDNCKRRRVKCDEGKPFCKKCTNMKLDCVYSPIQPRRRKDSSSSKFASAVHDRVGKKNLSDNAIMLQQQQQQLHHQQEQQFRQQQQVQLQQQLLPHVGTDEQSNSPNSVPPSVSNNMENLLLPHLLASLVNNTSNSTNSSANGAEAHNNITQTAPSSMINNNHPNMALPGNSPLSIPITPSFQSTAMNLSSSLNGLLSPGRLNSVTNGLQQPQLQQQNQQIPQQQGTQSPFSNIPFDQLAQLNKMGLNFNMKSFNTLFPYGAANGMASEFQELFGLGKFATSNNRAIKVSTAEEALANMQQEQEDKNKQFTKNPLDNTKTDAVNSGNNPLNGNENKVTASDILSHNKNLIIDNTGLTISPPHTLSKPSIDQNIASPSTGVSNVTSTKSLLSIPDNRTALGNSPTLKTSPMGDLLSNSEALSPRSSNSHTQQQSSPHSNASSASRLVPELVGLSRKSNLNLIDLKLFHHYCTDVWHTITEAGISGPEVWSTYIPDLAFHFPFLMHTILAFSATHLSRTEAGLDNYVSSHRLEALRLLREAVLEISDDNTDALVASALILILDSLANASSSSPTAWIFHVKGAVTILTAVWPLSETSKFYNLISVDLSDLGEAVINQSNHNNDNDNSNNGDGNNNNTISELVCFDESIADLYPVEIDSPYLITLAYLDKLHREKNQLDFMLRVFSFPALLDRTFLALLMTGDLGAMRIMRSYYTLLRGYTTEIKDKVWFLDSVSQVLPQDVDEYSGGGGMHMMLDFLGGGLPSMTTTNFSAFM
Experimental: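 Universal 'all 10-mer' protein binding microarrays (Agilent AMADID 015681) probed with GST-tagged S. cerevisiae TFs (full-length or DBD) made by in vitro transcription/translation (PURExpress), about 100-200 nM. Bound TF was detected with fluorescent anti-GST. Each ungapped 8-mer (which stands for itself and its reverse complement) is scored by the PBM enrichment score (E-score), a modified Wilcoxon-Mann-Whitney statistic from -0.5 to +0.5, computed with the Universal PBM Analysis Suite. Scale: above 0.35 generally sequence-specific binding.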

Point of comparison: AGGCCCCA, “PBM E-score” value -0.182. Against it:
- AGATAGGG — higher, -0.127
- ATCTCGAG — higher, -0.0735
- AATGGCTG — higher, -0.124
- CGGGTACC — higher, -0.134
- AGGGTACA — higher, -0.0565
- CGGGTACG — higher, 0.452
- AGAGTACG — higher, 0.257
- AGGGTACG — higher, 0.411
- CGAGTACG — higher, 0.392
- CGAGTACC — higher, 0.21
- CGGGTACA — higher, 0.157
- AGGGTACC — lower, -0.323
- AAGGGCTG — lower, -0.377
- AAGAGACG — higher, 0.0921
- CTACTCTA — lower, -0.204
- ACAAACGC — higher, 0.174
- CAAAACGA — higher, 0.278
- GCAAACGA — higher, 0.433
- ACAAACGA — higher, 0.445
- GCAAACAA — higher, 0.0626
- ACAAACGG — higher, 0.226
- GCAAACGC — higher, 0.0881
- CCAAACGC — higher, 0.177
- TCAAACAA — higher, -0.155
- CCAAACGG — higher, 0.287
- CCAAACGA — higher, 0.437
- TCAAACGA — higher, 0.452
- AGCGGGTG — lower, -0.186
- CTTTTGCC — higher, -0.0531
- ATCAACCA — higher, -0.154
- CGCAAGCG — higher, 0.142
- TGGACCAA — lower, -0.206
- AGGGAGAT — lower, -0.275
- CAATGACG — higher, -0.147
- CCGTTTAA — higher, 0.441
- GCGTTTAA — higher, 0.28
- CCGTTTAG — higher, 0.433
- ACGTTTAC — higher, 0.304
- CCGTTTAC — higher, 0.416
- ACGTTTAG — higher, 0.33
- ACGTTTAA — higher, 0.365
- CAGTTTAG — higher, -0.0933
- GCGTTTAC — higher, 0.227
- ACAGATCT — higher, -0.159
- GTTCCAAC — higher, 0.135
- AATACTAG — higher, 0.0461
- CAGGCGCA — lower, -0.24
- AGGAGGCA — lower, -0.294
- AACGAAAT — higher, 0.4
- CACGAAAG — higher, -0.0739
- AACGAAAG — higher, 0.399
- ACCGAAAT — higher, 0.15
- CACGAAAC — higher, 0.147
- AACGAAAC — higher, 0.389
- GACGAAAC — higher, 0.287
- AACGAAAA — higher, 0.364
- ACCGAAAG — higher, 0.0863
- CCTAAAAG — lower, -0.201
- AACCAAAG — higher, -0.0743
- GTGGCAAA — lower, -0.187
- AGCACCAT — higher, -0.122
- AGCGTACC — higher, 0.251
- AGCGTACA — higher, 0.179
- ATAGTACC — higher, 0.00552
- CACGTACA — higher, 0.216
- ATAGTACG — higher, 0.325
- CTCGTACA — higher, 0.489
- ATAGTACA — higher, 0.151
- ATCGTACA — higher, 0.465
- ATCGTACG — higher, 0.437
- CGCGTACA — higher, 0.269
- AGCGTACG — higher, 0.351
- ATCGTACC — higher, 0.479
- GTTGACCA — higher, -0.16
- TACCGCAA — higher, 0.0649
- AACTGCAT — higher, -0.00243
- ACGCCCAG — higher, -0.143
- AGGCTTAA — higher, -0.168
- GGTACTGA — higher, -0.0769
- CCCGATCA — higher, 0.197
- GTCGTACA — higher, 0.484
- GACGTACA — higher, 0.211
- GGCGTACA — higher, 0.16
- AACGTACA — higher, 0.204
- AACGTACG — higher, 0.378
- AACGTACC — higher, 0.297
- ATTCTTAC — higher, -0.026
- CACCAGCA — higher, -0.028
- CTGCAGGA — lower, -0.245
- AGACCCGC — higher, -0.00174
- AAACGGGT — higher, 0.319
- CAACGAGG — higher, 0.343
- TAACGTGA — higher, -0.142
- AAACGAGT — higher, 0.456
- ACACGAGT — higher, 0.24
- AAACGAGG — higher, 0.476
- AAACGTGG — higher, 0.133
- CAACGAGA — higher, 0.378
- TAACGAGA — higher, 0.369
- TCACGAGA — higher, 0.0348
- ACCCCCCA — lower, -0.296
- ATCACAAG — higher, -0.0512
- CCCCTAGG — lower, -0.307
- ACGAATTC — higher, 0.269
- AGCCTGTC — higher, 0.0499
- CATTGGCG — lower, -0.239
- ATCTTTGA — higher, -0.00074
- AGGCCGAC — higher, -0.106
- AGACGAGA — higher, 0.166
- ACACGAGA — higher, 0.265
- AAACGAGA — higher, 0.463
- GCGTAAGA — higher, 0.074
- AATATCTA — higher, -0.0604
- AGCCGTAC — higher, 0.369
- AGCCGTAT — higher, 0.315
- GACCGTAC — higher, 0.362
- CGCCGTAC — higher, 0.408
- GGCCGTAA — higher, 0.244
- GGCCGTAC — higher, 0.419
- AGCCGTAG — higher, 0.0779
- CGCCGTAA — higher, 0.26
- CGCCGTAG — higher, 0.119
- ACGGTTGA — higher, 0.0702
- AAGCCGAA — higher, -0.0177
- CAGGCACG — higher, -0.112
- AACAACTT — higher, -0.092
- GAAATCTC — higher, 0.129
- CCCGAGCG — higher, 0.173
- GTACGAAC — higher, 0.475
- AGACGAAC — higher, 0.295
- CTACGAAC — higher, 0.369
- ACACGAAC — higher, 0.237
- GGACGAAC — higher, 0.111
- CCACGAAC — higher, 0.201
- CTACGAAG — higher, 0.297
- GCACGAAC — higher, 0.222
- ATACGAAC — higher, 0.474
- CCTAGCCC — lower, -0.222
- AGCGTCCC — higher, -0.145
- AATCTGTG — higher, -0.0802
- GTGGAACA — higher, 0.0214
- GGAGTGCA — higher, 0.0316
- GTGGGTCA — lower, -0.308
- GCGAGGTA — higher, 0.285
- ATGAGGTG — higher, -0.127
- AGGAGGTG — lower, -0.298
- CCGAGGTC — higher, 0.11
- ACGAGGTC — higher, 0.389
- ACGAGGTA — higher, 0.413
- ACGAGGTG — higher, 0.397
- CCGAGGTA — higher, 0.176
- AAGAGGTC — lower, -0.207
- CCTTTTCC — higher, 0.055
- CGGTCTGC — higher, 0.0314
- TACCACGA — higher, 0.0887
- GCAACTGA — higher, 0.0723
- GACTTCGC — higher, 0.232
- GCAACGAC — higher, 0.417
- GCAACGAA — higher, 0.406
- TCAACGAA — higher, 0.187
- CCAACGAC — higher, 0.0154
- ACAACGAC — higher, 0.295
- ACAACGAA — higher, 0.257
- TAGTCCAA — higher, -0.157
- AGTACAAG — higher, 0.0646
- CATACAAG — higher, -0.122
- CGTACTGA — higher, 0.32
- CGTACAAA — higher, 0.412
- AGTACATA — higher, -0.0214
- AGTACAAA — higher, 0.0199
- CGTACTTA — higher, 0.375
